# From PubChem BioAssay (NCATS)
# Values without a mark were called inactive. Records with an inconclusive call do not appear. A call without a number means that no potency is given here. The source made the active and inactive calls. Unless noted, calls come from the whole dose curve; as a rule, active = well fitted curve in the direction sought with a large enough effect; inconclusive = small, poorly fitted or top-dose-only effect, or another doubt; inactive = no such curve, though single readings can be large; an effect the other way counts as inactive or inconclusive.
# Columns and labels:
# C33A = test: Primary qHTS to identify gynecologic anti-cancer compounds using libraries of approved drugs and bioactive compounds (AID 1345084); conditions: Gynecologic cancer cell panel viability, ATPlite luminescence, 48 h; series mostly up to 57.5 µM; note: nearly all actives have a fitted effect of over 55% in size
# How it was run: (§1)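 Five-point cytotoxicity, 48 h drug exposure at 37 C, 5% CO2, on cells seeded 16 h beforehand. ATP content read by ATPlite luminescence.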
# CAOV3 = test: as above; conditions: Gynecologic cancer cell panel viability, ATPlite luminescence, 48 h; series mostly up to 57.5 µM
# How it was run: as §1
# CASKI = test: as above; conditions: Gynecologic cancer cell panel viability, ATPlite luminescence, 48 h; series mostly up to 57.5 µM
# How it was run: as §1
# Es-2 = test: as above; conditions: Gynecologic cancer cell panel viability, ATPlite luminescence, 48 h; series mostly up to 57.5 µM
# How it was run: as §1
# HeLa = test: as above; conditions: Gynecologic cancer cell panel viability, ATPlite luminescence, 48 h; series mostly up to 57.5 µM
# How it was run: as §1
# Hek293T = test: as above; conditions: Gynecologic cancer cell panel viability, ATPlite luminescence, 48 h, control line for the selectivity index; series mostly up to 57.5 µM
# How it was run: as §1
# JEG-3 = test: as above; conditions: Gynecologic cancer cell panel viability, ATPlite luminescence, 48 h; series mostly up to 57.5 µM
# How it was run: as §1
# OV90 = test: as above; conditions: Gynecologic cancer cell panel viability, ATPlite luminescence, 48 h; series mostly up to 57.5 µM
# How it was run: as §1
# PA-1 = test: as above; conditions: Gynecologic cancer cell panel viability, ATPlite luminescence, 48 h; series mostly up to 57.5 µM
# How it was run: as §1
# SKOV3 = test: as above; conditions: Gynecologic cancer cell panel viability, ATPlite luminescence, 48 h; series mostly up to 57.5 µM
# How it was run: as §1
# Tov-21-G = test: as above; conditions: Gynecologic cancer cell panel viability, ATPlite luminescence, 48 h; series mostly up to 57.5 µM
# How it was run: as §1
# Tov112D = test: as above; conditions: Gynecologic cancer cell panel viability, ATPlite luminescence, 48 h; series mostly up to 57.5 µM
# How it was run: as §1
# [1] = Drug repurposing screens with cells derived from glioblastoma tumor samples (AID 1345199); conditions: GBM patient neurospheres viability, ATP luminescence, 48 h; note: nearly all actives have a fitted effect of over 40% in size; note: potency is the fitted concentration of half-maximal effect
# How it was run: (§2)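 Four patient lines of CD133+ GBM neurospheres were screened at several concentrations; hits were retested in those lines plus three slower-growing GBM lines, using 48-hour treatment and ATP-based viability.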
# astro = test: as above; conditions: viability, ATP luminescence, 48 h; series mostly up to 45.9 µM
# How it was run: as §2
# [2] = qHTS assay for small molecule activators of the human pregnane X receptor (PXR) signaling pathway (AID 720659; call rule not given here)
# [3] = biological target: Nuclear receptor subfamily 1 group I member 2 (Rattus norvegicus) (UniProt Q9R1A7); test: qHTS assay for small molecule activators of the rat pregnane X receptor (rPXR) signaling pathway (AID 651751; call rule not given here); conditions: rPXR reporter cells, luciferase (One-Glo), 24 h
# Sequence of Nuclear receptor subfamily 1 group I member 2 (Rattus norvegicus) (Q9R1A7 whole entry, looked up): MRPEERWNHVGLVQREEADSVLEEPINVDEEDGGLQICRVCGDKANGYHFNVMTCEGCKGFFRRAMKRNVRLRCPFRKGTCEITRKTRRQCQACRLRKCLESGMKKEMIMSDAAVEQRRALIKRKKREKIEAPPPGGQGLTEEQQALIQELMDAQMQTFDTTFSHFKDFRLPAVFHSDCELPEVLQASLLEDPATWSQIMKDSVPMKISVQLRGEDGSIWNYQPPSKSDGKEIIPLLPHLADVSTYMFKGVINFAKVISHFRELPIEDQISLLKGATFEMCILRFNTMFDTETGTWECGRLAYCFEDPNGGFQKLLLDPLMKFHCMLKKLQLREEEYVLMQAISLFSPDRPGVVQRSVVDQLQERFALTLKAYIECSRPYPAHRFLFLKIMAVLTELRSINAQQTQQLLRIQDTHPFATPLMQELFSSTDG
# [4] = at 45.9 µM (top of the series), tumour line B
# [5] = at 45.9 µM (top of the series), tumour line D
# [6] = at 46.1 µM (top of the series), tumour line C
# [7] = at 46 µM (top of the series), tumour line A
# [8] = at 91.6 µM (top of the series), tumour line B
# [9] = at 91.6 µM (top of the series), tumour line D
# [10] = at 99.2 µM (top of the series), tumour line C
# [11] = at 91.6 µM (top of the series), tumour line A
compound,measurement,setting,value
CCCCCC[C@@H](CCC)C(=O)O,Potency,C33A,inactive
same,Potency,CAOV3,inactive
same,Potency,CASKI,inactive
same,Potency,Es-2,inactive
same,Potency,HeLa,inactive
same,Potency,Hek293T,inactive
same,Potency,JEG-3,inactive
same,Potency,OV90,inactive
same,Potency,PA-1,inactive
same,Potency,SKOV3,inactive
same,Potency,Tov-21-G,inactive
same,Potency,Tov112D,inactive
same,"activity, negative = cell killing",[1]; [4],-11.8%
same,"activity, negative = cell killing",[1]; [5],-7.11%
same,"activity, negative = cell killing",[1]; [6],-6.46%
same,Potency,astro,inactive
C1N2CN3CN1CN(C2)C3,Potency,C33A,inactive
same,Potency,CAOV3,inactive
same,Potency,CASKI,inactive
same,Potency,Es-2,inactive
same,Potency,HeLa,inactive
same,Potency,Hek293T,inactive
same,Potency,JEG-3,inactive
same,Potency,OV90,inactive
same,Potency,PA-1,inactive
same,Potency,SKOV3,inactive
same,Potency,Tov-21-G,inactive
same,Potency,Tov112D,inactive
same,"activity, negative = cell killing",[1]; [4],-5.59%
same,"activity, negative = cell killing",[1]; [5],-12.9%
same,"activity, negative = cell killing",[1]; [7],-29.1%
same,"activity, negative = cell killing",[1]; [6],5.12%
same,Potency,astro,inactive
CC(=O)O[C@@H]1C(=O)O[C@@H]2[C@H]1OC(=O)[C@@H]2OC(C)=O,Potency,C33A,inactive
same,Potency,CAOV3,inactive
same,Potency,CASKI,inactive
same,Potency,Es-2,inactive
same,Potency,HeLa,inactive
same,Potency,Hek293T,inactive
same,Potency,JEG-3,inactive
same,Potency,OV90,inactive
same,Potency,PA-1,inactive
same,Potency,SKOV3,inactive
same,Potency,Tov-21-G,inactive
same,Potency,Tov112D,inactive
same,"activity, negative = cell killing",[1]; [4],-13.4%
same,"activity, negative = cell killing",[1]; [5],5.03%
same,"activity, negative = cell killing",[1]; [6],-4%
same,Potency,astro,inactive
NCC(=O)O,"activity, negative = cell killing",[1]; [7],1.41%
CCCCC(CC)COC(=O)c1ccccc1C(=O)O (stereo not given),"activity, negative = cell killing",[1]; [8],-11.6%
same,"activity, negative = cell killing",[1]; [9],-15.6%
same,"activity, negative = cell killing",[1]; [10],-7.68%
O=C(NO)c1ccccc1,"activity, negative = cell killing",[1]; [8],-25.1%
same,"activity, negative = cell killing",[1]; [9],-20.6%
same,"activity, negative = cell killing",[1]; [10],-13.7%
COC(=O)C1=C(C)NC(COC(N)=O)=C(C(=O)OC(C)C)C1c1cccc(Cl)c1Cl (stereo not given),Potency,[1]; tumour line D,12.6 µM (active)
O=C(O)[C@H](O)[C@@H](O)[C@H](O[C@@H]1O[C@H](CO)[C@H](O)[C@H](O)[C@H]1O)[C@H](O)CO,"activity, negative = cell killing","[1]; at 20 µM (top of the series), tumour line C",-12.3%
same,"activity, negative = cell killing","[1]; at 21.2 µM (top of the series), tumour line B",-2.57%
same,"activity, negative = cell killing","[1]; at 21.2 µM (top of the series), tumour line D",-4.25%
same,"activity, negative = cell killing","[1]; at 21.3 µM (top of the series), tumour line A",-22.9%
C1=CC2C3C=CC(C3)C2C1 (stereo not given),"activity, negative = cell killing",[1]; [11],-19.8%
same,outcome,[2],inactive
c1ccc2occc2c1,"activity, negative = cell killing",[1]; [11],-19.3%
CCCC(=O)c1cc(O)c(O)cc1O,Potency,C33A,inactive
same,Potency,CAOV3,inactive
same,Potency,CASKI,inactive
same,Potency,Es-2,inactive
same,Potency,HeLa,inactive
same,Potency,Hek293T,inactive
same,Potency,JEG-3,inactive
same,Potency,OV90,inactive
same,Potency,Tov-21-G,inactive
same,Potency,Tov112D,inactive
same,"activity, negative = cell killing",[1]; [8],-19.8%
same,"activity, negative = cell killing",[1]; [10],-23.6%
same,max response,[3],-4.26%
same,outcome,[2],inactive
CN(C)c1cc2c(Nc3ccc4c(cnn4Cc4ccccc4)c3)ncnc2cn1,Potency,C33A,inactive
same,Potency,CAOV3,inactive
same,Potency,CASKI,inactive
same,Potency,Es-2,inactive
same,Potency,HeLa,inactive
same,Potency,Hek293T,inactive
same,Potency,JEG-3,inactive
same,Potency,OV90,inactive
same,Potency,SKOV3,inactive
same,Potency,Tov-21-G,inactive
same,Potency,Tov112D,inactive
CC(=O)/C=C/C=C1/C2CCC(C2)C1(C)C (stereo not given),Potency,C33A,inactive
same,Potency,CAOV3,inactive
same,Potency,CASKI,inactive
same,Potency,Es-2,inactive
same,Potency,HeLa,inactive
same,Potency,Hek293T,inactive
same,Potency,JEG-3,inactive
same,Potency,OV90,inactive
same,Potency,SKOV3,inactive
same,Potency,Tov-21-G,inactive
same,Potency,Tov112D,inactive
